Results: article PMC4336329 (PLoS ONE, 2015)
The whole screen tested about 310,000 compounds, of which about 14,000 (4.5%) showed an effect of 50% or more. The effect is printed as a negative number. The sample as a whole holds a higher share of strong results than the screen did.

target: human ether-à-go-go-related gene (hERG) potassium channel (human, UniProt Q12809); assay: primary screen, population patch clamp on CHO cells stably expressing hERG; higher = less effect of the substance
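Further: peak tail current of the secondary pulse compared with the same well before compound.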

Sequence of human ether-à-go-go-related gene (hERG) potassium channel (Q12809 whole entry, looked up): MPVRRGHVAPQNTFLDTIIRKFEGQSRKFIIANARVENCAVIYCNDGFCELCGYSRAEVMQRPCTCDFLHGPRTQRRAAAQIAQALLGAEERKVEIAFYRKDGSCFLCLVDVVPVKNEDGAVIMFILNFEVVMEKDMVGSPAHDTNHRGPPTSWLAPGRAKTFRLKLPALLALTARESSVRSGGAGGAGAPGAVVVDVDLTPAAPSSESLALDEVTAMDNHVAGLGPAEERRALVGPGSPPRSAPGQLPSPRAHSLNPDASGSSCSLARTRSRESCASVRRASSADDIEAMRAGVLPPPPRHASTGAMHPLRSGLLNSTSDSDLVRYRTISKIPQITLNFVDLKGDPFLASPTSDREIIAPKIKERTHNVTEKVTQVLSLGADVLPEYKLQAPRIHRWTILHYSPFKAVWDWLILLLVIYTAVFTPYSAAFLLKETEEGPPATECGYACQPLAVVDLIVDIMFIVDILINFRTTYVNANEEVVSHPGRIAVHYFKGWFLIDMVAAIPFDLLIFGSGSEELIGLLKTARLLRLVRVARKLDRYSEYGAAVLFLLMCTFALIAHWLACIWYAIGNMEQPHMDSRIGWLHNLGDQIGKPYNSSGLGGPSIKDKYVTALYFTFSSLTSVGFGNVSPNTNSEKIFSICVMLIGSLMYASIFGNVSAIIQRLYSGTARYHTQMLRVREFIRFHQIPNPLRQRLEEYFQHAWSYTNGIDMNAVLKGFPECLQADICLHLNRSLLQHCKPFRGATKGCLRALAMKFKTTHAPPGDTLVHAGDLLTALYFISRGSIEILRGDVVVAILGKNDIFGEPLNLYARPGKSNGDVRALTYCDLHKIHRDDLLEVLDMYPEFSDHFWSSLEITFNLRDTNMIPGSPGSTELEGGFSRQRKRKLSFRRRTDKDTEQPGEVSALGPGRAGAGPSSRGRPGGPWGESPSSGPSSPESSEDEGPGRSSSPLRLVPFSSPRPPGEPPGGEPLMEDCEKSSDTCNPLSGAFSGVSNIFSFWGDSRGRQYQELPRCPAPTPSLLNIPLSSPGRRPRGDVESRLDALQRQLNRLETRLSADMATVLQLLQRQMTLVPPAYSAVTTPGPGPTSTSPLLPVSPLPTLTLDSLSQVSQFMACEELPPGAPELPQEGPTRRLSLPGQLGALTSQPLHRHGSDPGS

| SMILES | hERG current change (%, negative = inhibition) at 10uM |
| --- | --- |
| COc1ccc(S(=O)(=O)N(CC(=O)Nc2ccccc2C(=O)N2CCOCC2)c2ccc(F)cc2)cc1 | -57% |
| Cn1c(=O)c2[nH]c(-c3ccc(S(=O)(=O)O)cc3)nc2n(C)c1=O.O | 10.2% |
| CN(C)S(=O)(=O)c1ccc(C(=O)Nc2ccc3c(c2)CCC3)cc1 | -52% |
| Cl.ClCCN1C2=NCCCN2c2ccccc21 | -26.4% |
| O=C(Cc1ccccc1)N/N=C/c1ccc(S(=O)(=O)[O-])o1 | 26.2% |
| CCn1nc(C(=O)OCC(=O)NCC(C)C)c2ccccc2c1=O | 0.00988% |
| COc1ccc(C(=O)C2CCN(C(=S)Nc3ccc(F)cc3)CC2)cc1 | -46.9% |
| COc1ccccc1/C=C/C=N/N1CCN(c2ccccn2)CC1 | -2.4% |
| COCCCNC(=O)CSc1ccc(Cl)cc1 | 2.32% |
| Cc1ccc(NC(=O)CSCC(=O)OC(C)C(=O)Nc2ccc(S(N)(=O)=O)cc2)c(C)c1 (stereo not shown) | 5.08% |
| O=C(CN1C(=O)C2CCCCC2C1=O)N1CCN(c2ccc(F)cc2)CC1 (stereo not shown) | -12.2% |
| CCN(CC)c1ccc(/C=N/NC(=O)c2cccc(S(=O)(=O)N3CCOCC3)c2)cc1 | -24.4% |
| Fc1ccc2[nH]c3c(NCc4ccccc4)ncnc3c2c1 | 10.5% |
| O=C(c1cccc(-c2ccco2)c1)N1CCCC(N2CCN(c3ccc(F)cc3)CC2)C1 (stereo not shown) | -78.5% |
| Cc1cc(S(=O)(=O)NCC(C)C)ccc1OCC(=O)NCc1ccccn1 | -22.8% |
| Cn1c(=O)[nH]c(=O)c2c1nc(N1CCNCC1)n2Cc1cccc2ccccc12 | -16.4% |
| O=C(CSc1cccc(C(F)(F)F)c1)Nc1cc(S(=O)(=O)N2CCCC2)ccc1Cl | -5.28% |
| CSc1ccccc1C(=O)NC(C)c1ccc(-n2ccnc2)cc1 (stereo not shown) | -39.7% |
| CCc1cc(=O)oc2c(CNCc3ccc(OC)cc3OC)c(O)c(Cl)cc12.Cl | 13.3% |
| Cc1nc(SCC(=O)N2CCOCC2)c2c(C)c(C)sc2n1 | 1.76% |
| COc1ccc(CC(=O)Nc2ccc(-c3csc(C)n3)cc2)cc1 | 7.89% |
| COC(=O)c1ccc(CN2CCC(Oc3cccc(C(=O)N4CCCC4)c3)CC2)cc1 | -50.8% |

| SMILES | hERG current change (%, negative = inhibition) at 10uM |
| --- | --- |
| Cl.O=C(CCN1CCOCC1)c1ccccc1 | 3.53% |
| CCN(CC(=O)NC(C)C)C(=O)[C@@H](NC(=O)c1ccco1)C(C)C | 11.5% |
| C=CCN(c1ccc(C(=O)N(CC)CC)cc1)S(C)(=O)=O | -4.12% |
| O=C(NC1CCN(Cc2ccccc2)CC1)c1ccc(Cl)cc1Cl | -75% |
| COc1cc2ccccc2cc1C(=O)N(CCN(C)C)c1nc2c(F)cccc2s1.Cl | -38.4% |
| Nn1c(SCC(=O)Nc2ccc3c(c2)OCO3)nnc1C1CC1 | 7.91% |
| COc1cccc(C(=O)Oc2ccc3ccc(=O)oc3c2)c1 | 42.3% |
| Cl.O=C(CN1CCCC1)N1c2ccccc2Sc2ccc(Cl)cc21 | 0.273% |
| CN(CCCC(=O)NCCc1ccccc1)S(=O)(=O)c1ccc([N+](=O)[O-])cc1 | -37.6% |
| COc1cc(OC)c(NC(=O)CCCn2c(=O)oc3ccccc32)cc1Cl | 9.61% |
| C[C@]12CC[C@@H]3c4ccc(O)cc4[C@@H](O)C[C@H]3[C@@H]1CC[C@@H]2O | 10.4% |
| Brc1c(-c2ccccc2)nc2n1Cc1ccccc1-2 | 21.8% |
| C=CCn1c(SCC(=O)N2CCCC2)nc2c([nH]c3ccccc32)c1=O | -29.6% |
| CCN(CC)CCNc1cc(C)c(C#N)c2nc3ccccc3n12 | -20.6% |
| COc1ccc(-c2csc(N(CCCN(C)C)C(=O)c3ccccc3Cl)n2)cc1.Cl | -67.3% |
| Cc1cc(N2CCN(c3ccccc3)CC2)nc2ccccc12 | 3.04% |
| O=C(COc1ccc2c(c1)oc(=O)c1ccccc12)NCCN1CCOCC1 | -11% |
| Cn1nnc2cc(C(=O)NCc3ccco3)ccc21 | 1.15% |
| O=C(/C=C/c1ccccc1)NC(=S)N1C[C@H]2C[C@H](C1)c1cccc(=O)n1C2 | -15% |
| COc1ccccc1CNC(=O)c1ccc(-c2ccccc2Cl)o1 | 4.13% |
| Cc1c(OCC(=O)NCCCn2ccnc2)ccc2c3c(c(=O)oc12)CCC3 | -26.7% |
| Cc1nc2ccn(Cc3ccccc3)c(=O)c2cc1C(=O)N1CCN(c2ccccc2)CC1 | -74% |

| SMILES | hERG current change (%, negative = inhibition) at 10uM |
| --- | --- |
| Fc1ccc(CSc2nnc(-c3cnccn3)n2Cc2ccco2)cc1 | -52.2% |
| O=C(Nc1cccc(F)c1)c1cc(-c2ccco2)nc2ccccc12 | 9.26% |
| Cl.O=C(COc1ccc(Br)cc1CNC1CCCC1)Nc1ccccc1 | -73.1% |
| CC(=O)c1cccc(N(C(=O)CNC(=O)c2ccco2)C(C(=O)NC2CCCC2)c2ccc(C)o2)c1 (stereo not shown) | 6.93% |
| O=C(NCc1cccc(Cl)c1)c1cccc(S(=O)(=O)N2CCCCC2)c1 | 7.08% |
| Cn1c(SCC(=O)Nc2ccccc2[N+](=O)[O-])nnc1C(F)(F)F | -3.31% |
| COc1c2ccccc2nc2ccccc12 | 13.3% |
| Cc1cc(C(=O)CN2CCC(C)CC2)c(C)n1-c1ccccc1F | -5.74% |
| CCC(=O)Oc1ccc(C/C(=N\O)c2ccc(O)cc2O)o1 | -8.07% |
| c1ccc2c(-c3nnc4n3CCCCC4)cc(-c3ccncc3)nc2c1 | -48.7% |
| CC(C)(C)c1ccc(O)c(N)c1 | 8.01% |
| CCOC(=O)c1cccnc1SC(CC)C(=O)NCc1ccco1 (stereo not shown) | -31.5% |
| Cc1ccc2nc(CSc3nnc4ccccn34)cc(=O)n2c1 | 13.2% |
| COc1ccc2ncc(S(=O)(=O)c3ccccc3)c(N3CCN(c4ccccc4)CC3)c2c1 | -8.4% |
| COCCNC(=O)Nc1ccc2nc(-c3ccco3)c(-c3ccco3)nc2c1 | 4.08% |
| CCOC(=O)C1=NNC2C(=O)N(CC)C(=O)C12 (stereo not shown) | 9.23% |
| CC1=C(C(=O)OCc2ccccc2)C(c2ccc(-c3ccccc3)cc2)NC(=O)N1CCCCCC(=O)O (stereo not shown) | -2.3% |
| O=C(NCCN1CCOCC1)C1CCN(Cc2ccccc2O)CC1 | 19.2% |
| Cc1sc2ncnc(NCc3cccs3)c2c1C | -61.7% |
| CCOC(=O)C1CCN(C2=NC(=O)/C(=C/c3ccc(OC)c(OC)c3)S2)CC1 | -17.8% |
| COc1ccc(C(=O)N/N=C/c2c(CO)cnc(C)c2O)cc1 | -1.9% |
| CCC(C)NCC(=O)Nc1cc(S(=O)(=O)N(CC)c2ccccc2)ccc1Cl (stereo not shown) | -78.8% |

| SMILES | hERG current change (%, negative = inhibition) at 10uM |
| --- | --- |
| CN(C1CCCC1)C1CCN(C(=O)CNC(=O)/C=C/c2cccc(C(F)(F)F)c2)CC1 | -62.6% |
| CCS(=O)(=O)N1Cc2ccccc2CC1C(=O)NCCc1c[nH]c2ccccc12 (stereo not shown) | -0.595% |
| Cc1cc(S(=O)(=O)Nc2ccc(C(=O)NCC3(N4CCCCC4)CCCCC3)cc2)ccc1F | -66.4% |
| COc1ccccc1C(=O)NC(=O)CSc1nc(C)cs1 | 12% |
| O=C(CCc1ccccc1)NNC(=O)Nc1ccccc1 | 1.26% |
| O=C1CSC(c2cccs2)N1c1ccccc1 (stereo not shown) | 15% |
| CCOc1ccccc1N(CC(=O)NCCOC)C(=O)CCC(=O)Nc1ccccn1 | 19.6% |
| COc1ccc(C2=NCC(=O)N(CC(=O)NCc3ccco3)c3sc4c(c32)CCCC4)cc1 | -35.7% |
| COc1ccccc1NC(=S)N1CC(C)OC(C)C1 (stereo not shown) | 19.5% |
| COc1ccc(CCC(C)NCC(C)c2ccccc2)cc1 (stereo not shown) | -48.3% |
| CSc1ccc(S(=O)(=O)NCC(=O)OCC(=O)NCc2ccco2)cc1[N+](=O)[O-] | -61.7% |
| CCCC(=O)c1ccc(N2CCN(C(=O)c3ccc(Br)cc3)CC2)c(F)c1 | 2.35% |
| CCN(CC(=O)Nc1c(F)cccc1F)C(=O)c1cc(C)nc2ccccc12 | 9.3% |
| Cc1ncc([N+](=O)[O-])n1CCOC(=O)Nc1ccc(Cl)c(Cl)c1 | 1.07% |
| CCOC(=O)c1ncn2c1[C@@H]1CCNC1C(=O)c1cc(OC)ccc1-2 (stereo partly shown) | -68.4% |
| CN(Cc1ccc(OCC(O)CN(C)Cc2ccccc2)cc1)Cc1nccn1C (stereo not shown) | -4.14% |
| CC(=O)N1CCN(C(=O)c2ccc(-c3ccccc3Cl)o2)CC1 | -20% |
| Cl.OC(COc1c(F)cc(Br)cc1F)CN1CCc2ccccc2C1 (stereo not shown) | -72.2% |
| CC(C)OC(=O)/C(=C/c1ccc2c(c1)c1ccccc1n2C)NC(=O)c1ccccc1 | -1.72% |
| COc1cc(C(=O)NC(c2ccccc2)c2ccccc2)cc(OC)c1C | 15.2% |
| CC(C)N1C(=O)CCC1C(=O)NCCc1ccccc1 (stereo not shown) | -6.11% |
| CCc1ccccc1NC(=O)C1CCCN1S(=O)(=O)c1ccc(-c2ccc(=O)[nH]n2)s1 (stereo not shown) | -54.7% |
